Measurements reported in PubChem BioAssay.

Key:
[1] = test system: Human papillomavirus type 1a protein E7 (residues 44-93); experiment: small molecules binding HPV E7 44-93 – biochemical, small-molecule microarray, residues 44-93, 635 nm fluorescence, primary screen (AID 1108); conditions: fluorescence 635 nm, higher = more signal;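 note: E7 fragment applied at 1 µg/mL in TBST for 1 h at 4 C; score combines spot fluorescence with its signal to noise ratio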
[2] = hepatitis C replication reporter changes, two-sided – Huh7 cells, luciferase reporter, HCV replication inhibitor project, primary screen (AID 1109); conditions: Huh7 HCV replicon luciferase reporter, 48 h; higher = more signal;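 note: huh7 hepatoma cells harbouring a luciferase neomycin HCV replicon reporter; luciferase luminescence as measure of HCV replicon replication; test concentration not given here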
[3] = molecular target: Left-right determination factor 2 (Homo sapiens) (UniProt O00292); experiment: small molecules binding LEFTY2 protein – biochemical, small-molecule microarray, 635 nm fluorescence scan, primary screen (AID 1110); conditions: higher = more signal
Sequence of Left-right determination factor 2 (Homo sapiens) (O00292 whole entry, looked up): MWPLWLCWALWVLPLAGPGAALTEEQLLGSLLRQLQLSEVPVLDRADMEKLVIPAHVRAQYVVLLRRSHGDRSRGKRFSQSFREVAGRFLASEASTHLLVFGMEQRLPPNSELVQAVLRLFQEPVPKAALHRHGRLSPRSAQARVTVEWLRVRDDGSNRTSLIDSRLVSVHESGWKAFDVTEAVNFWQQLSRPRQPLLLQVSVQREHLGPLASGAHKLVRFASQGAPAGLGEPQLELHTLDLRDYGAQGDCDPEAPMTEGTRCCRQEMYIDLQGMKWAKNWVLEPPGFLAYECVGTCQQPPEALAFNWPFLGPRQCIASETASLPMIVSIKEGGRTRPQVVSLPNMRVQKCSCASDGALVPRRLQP

[4] = molecular target: Calmodulin-1 (Homo sapiens) (UniProt P0DP23); experiment: small molecules binding calmodulin-1 with EGTA – biochemical, small-molecule microarray, Cy5-labelled CALM1, profiling panel (AID 1111); conditions: Cy5-CALM1 binding fluorescence, higher = more signal;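 note: labelled calmodulin applied in Tris saline Tween buffer holding calcium plus EGTA and DTT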
[5] = molecular target: Calmodulin-1 (Homo sapiens) (UniProt P0DP23); experiment: small molecules binding Ca-loaded calmodulin-1 – biochemical, small-molecule microarray, Cy5-labelled CALM1, plus calcium, artefact control for SMM control-protein annotation, profiling panel (AID 1112); conditions: Cy5-CALM1 binding fluorescence, higher = more signal;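 note: score merges spot fluorescence with signal to noise from triplicate slides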
[6] = probe aWnt5a binding to arrayed compounds – biochemical, biotinylated probe, 635/667 nm fluorescence, primary screen (AID 1113); conditions: small-molecule microarray, higher = more signal;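 note: score merges 667 nm fluorescence intensity with signal-to-noise per printed feature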
[7] = probe aShh binding to arrayed compounds – biochemical, biotinylated probe, 635/667 nm fluorescence, primary screen (AID 1114); conditions: small-molecule microarray, higher = more signal;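 note: probe is biotin-labelled aShh protein from a stem cell growth factor screen; measures binding of labelled protein to compounds printed on the slide; score merges feature fluorescence at 667 nm with signal-to-noise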
[8] = probe aNog binding to arrayed compounds – biochemical, biotinylated probe, 635/667 nm fluorescence, primary screen (AID 1115); conditions: small-molecule microarray, higher = more signal;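 note: probe is biotinylated aNog protein used at 0.15 µg/mL for 1 h at 4 C; z-score combines 667 nm fluorescence of each spot with its signal to noise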
[9] = molecular target: Torsin-1A-interacting protein 1 (Homo sapiens) (UniProt Q5JTV8); experiment: compound microarray binding of lysate hLAP1 – cell lysate, small-molecule microarray, COS7 lysate, 635/667 nm fluorescence, primary screen (AID 1116); conditions: 635 nm fluorescence, higher = more signal
Sequence of Torsin-1A-interacting protein 1 (Homo sapiens) (Q5JTV8 whole entry, looked up): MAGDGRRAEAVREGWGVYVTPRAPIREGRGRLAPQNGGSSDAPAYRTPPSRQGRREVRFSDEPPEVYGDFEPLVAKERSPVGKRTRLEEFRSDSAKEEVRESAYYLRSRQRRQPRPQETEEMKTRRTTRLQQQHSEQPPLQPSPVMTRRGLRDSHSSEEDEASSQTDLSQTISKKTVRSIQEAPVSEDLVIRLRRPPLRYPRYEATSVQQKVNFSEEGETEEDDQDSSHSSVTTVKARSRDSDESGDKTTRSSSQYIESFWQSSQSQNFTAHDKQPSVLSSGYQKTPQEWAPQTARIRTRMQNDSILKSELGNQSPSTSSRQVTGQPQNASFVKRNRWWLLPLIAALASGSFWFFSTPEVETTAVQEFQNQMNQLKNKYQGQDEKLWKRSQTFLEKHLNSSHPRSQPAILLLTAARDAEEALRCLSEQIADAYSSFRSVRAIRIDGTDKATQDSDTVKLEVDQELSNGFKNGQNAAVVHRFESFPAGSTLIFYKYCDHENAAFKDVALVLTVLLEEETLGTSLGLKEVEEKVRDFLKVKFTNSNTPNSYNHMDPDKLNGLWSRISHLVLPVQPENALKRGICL

[10] = molecular target: Alpha-bungarotoxin (Bungarus multicinctus) (UniProt P60615); experiment: compounds binding labelled alpha-BTX control protein – biochemical, small-molecule microarray, Alexa647 label, 635/667 nm fluorescence, artefact control for SMM control protein annotation, profiling panel (AID 1117); conditions: alpha-BTX-A647 binding fluorescence, higher = more signal
Sequence of Alpha-bungarotoxin (Bungarus multicinctus) (P60615 whole entry, looked up): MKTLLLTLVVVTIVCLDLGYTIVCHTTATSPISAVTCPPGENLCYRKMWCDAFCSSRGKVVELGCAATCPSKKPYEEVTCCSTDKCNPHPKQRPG

SMILES	composite z-score [1]	z-score [2]	composite z-score [3]	composite z-score [4]	composite z-score [5]	composite z-score [6]	composite z-score [7]	composite z-score [8]	composite z-score [9]	composite z-score [10]
COC(=O)c1c2oc(c1C(=O)OC)C(=O)N[C@@H](C(C)C)Cn1cc(nn1)C1(CCCCC1)NC(=O)N[C@H](CO)CC2	0.218	1.48	-0.05	-0.346	-0.403	-0.0269	-0.0769	0.621	0.764	-0.216
COC(=O)[C@@]1(Cc2ccc(OC)cc2)[C@H]2c3cc(C(=O)N4CCCC4)n(CCSCCO)c3C[C@H]2CN1C(=O)c1ccccc1	1.37	-1.48	-0.641	1.66	0.644	0.151	0.0039	2.04	1.01	1.22
CC(=O)n1cc(C(O)C2C=CC3C(=O)NC(=O)C3N2Nc2ccccn2)c2ccccc21 (stereo not given)	-0.0484	-0.75	0.0729	-0.2	-0.36	-0.124	-0.138	-0.0615	-0.19	0.751
O=C1OCCC=C[C@H]2OC34C=CCN(c5ccc(Cl)cc5)C(=O)[C@H]3N(CCCO)C(=O)[C@@H]4C12 (stereo not given in full)	-0.726	-1.04	-0.131	0.0745	0.168	-0.182	-0.186	0	-0.421	0.275
COCCOC(=O)N1C(=O)[C@@]2(c3cc(C#Cc4ccc(OC)cc4)ccc31)[C@H](c1ccc(O)cc1)N1[C@H](c3ccccc3)[C@H](c3ccccc3)OC(=O)[C@H]1[C@@H]2C(=O)Nc1nc2ccccc2s1	1.37	-1	0.389	1.18	0.907	-0.0778	-0.262	-0.129	0.373	0.912
CC1CC/C=C\[C@H]2OC34C=CCN(Cn5nnc6ccccc65)C(=O)[C@H]3N(CCCCCO)C(=O)[C@@H]4C2C(=O)O1 (stereo not given in full)	-1.05	0.814	-1.54	-0.881	0.0455	-0.197	-0.283	0.558	-0.722	-1.3
CC#CC(=O)Oc1ccc(Br)cc1C=CC(=O)OCC	1.23	-2.4	-0.034	-0.323	-0.465	-0.0154	0.42	0.302	0.286	0.683
COCCCNC(=O)[C@@]1(Cc2ccccc2)N=C(c2ccc(OCCCO)cc2)O[C@H]1c1ccccc1CN=[N+]=[N-]	0.596	-2.86	0.0508	2.14	0.451	0.0445	0.496	1.36	2.35	2.23
C=CC1c2cc(O)c(OC)cc2CCN1Cc1cccc(OC(F)(F)F)c1 (stereo not given)	0.625	-1.79	-0.154	0.667	-0.566	-0.175	-0.0146	-0.483	0.828	0.39
COCCCNC(=O)[C@@H]1c2ccccc2C(=O)N(Cc2ccccc2OC)[C@H]1c1ccc(CO)cc1	0.889	-1.96	-0.0144	0.349	0.392	0.0279	-0.0035	-0.136	1.62	0.117
C=CCN1C(=O)[C@]2(Cc3ccccc3)N=C(c3ccc(OCCCO)cc3)O[C@@H]2c2ccccc21	1.45	-1.84	0.993	0.893	-0.672	-0.0519	0.531	-0.802	0.251	1.04
O=C1C2C=CC(C(O)c3ccc4c(c3)OCO4)N(Nc3ccc([N+](=O)[O-])cc3)C2C(=O)N1c1ccccc1 (stereo not given)	1.12	-0.133	0.219	-0.182	-0.429	-0.0445	-0.0968	-0.418	-0.181	0.177
C=CC[C@]1(C(N)=O)N=C(c2ccc(OCCCO)cc2)O[C@H]1c1ccccc1	-0.434	-0.31	-0.524	0.27	-0.665	-0.0685	0.401	0.041	1.59	0.947
COC(=O)[C@@]1(Cc2ccc(OC)cc2)[C@H]2c3cc(C(=O)N4CCCC4)n(CCc4ccc(O)c(O)c4)c3C[C@H]2CN1C(=O)c1ccccc1	-1.4	-1.1	-0.618	1.39	0.679	-0.0057	-0.0977	1.12	2.24	0.0407
COC(=O)[C@@]1(Cc2ccccc2)[C@H]2c3cc(C(=O)N4CCCC4)n(Cc4c(CO)[nH]cc(C)c4=O)c3C[C@H]2CN1C(=O)c1ccccc1	-0.596	-0.783	-0.169	1.71	0.893	0.0775	-0.181	1.28	2.02	0.546
O=C1C2C=CC(C(O)C=Cc3ccc([N+](=O)[O-])cc3)N(Nc3ccccc3F)C2C(=O)N1c1ccccc1 (stereo not given)	1.47	-0.969	0.458	1.27	0.362	0.0037	0.166	0.581	1.18	1.12
COC(=O)C[C@H]1O[C@@H](CCc2ccccc2)[C@@H](C)[C@@H]1[Si](C)(C)c1ccc(OC)cc1	-0.504	-0.638	-0.0374	-0.606	0.125	-0.232	-0.439	-0.266	-0.562	-0.763
